Inconclusive results are not listed. Active and inactive are the calls of the source. Unless noted, calls come from the whole dose curve.
Experiments:
[1] = Nuclear factor erythroid 2-related factor 2/antioxidant responsive element (Nrf2/ARE) small molecule agonists: qHTS cell viability counter screen in human keratinocytes (AID 1919968; active = well fitted curve in the direction sought with a large enough effect in the repeat runs; an effect the other way counts as inactive or inconclusive; note: nearly all actives have a fitted effect of over 55% in size)
Outline: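 Cells of the KeratinoSens line were plated at 1,500 per well and left for 5 h before compound transfer from DMSO stocks. After a 23 h incubation (37 C, 5% CO2), CellTiter-Fluor was added. Signal was taken as fluorescence intensity 1 h later.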

[2] = molecular target: Gonadotropin-releasing hormone receptor (Homo sapiens) (UniProt P30968); experiment: Human gonadotropin-releasing hormone receptor (GnRHR) small molecule agonists, calcium flux assay in GnRHR-HEK293 cells (AID 1920063); note: nearly all actives have a fitted effect of over 35% in size
Gonadotropin-releasing hormone receptor (Homo sapiens), sequence (P30968 whole entry, looked up): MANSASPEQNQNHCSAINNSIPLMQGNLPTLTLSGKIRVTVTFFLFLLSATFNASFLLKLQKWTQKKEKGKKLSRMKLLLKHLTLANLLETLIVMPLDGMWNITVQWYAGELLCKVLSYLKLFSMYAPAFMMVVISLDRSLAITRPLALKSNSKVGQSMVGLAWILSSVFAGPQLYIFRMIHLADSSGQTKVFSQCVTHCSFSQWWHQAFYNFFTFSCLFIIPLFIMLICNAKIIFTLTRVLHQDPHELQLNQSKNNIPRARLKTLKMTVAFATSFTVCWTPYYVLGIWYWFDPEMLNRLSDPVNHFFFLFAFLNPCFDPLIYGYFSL
Outline: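 Compounds dissolved in DMSO are pin-transferred onto dye-loaded GnRHR-HEK293 cells, which were seeded 18 h before at 37 C/5% CO2. Calcium signal is read as fluorescence intensity at 1 s intervals for 3 min.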

[3] = molecular target: KiSS-1 receptor (Homo sapiens) (UniProt Q969F8); experiment: Human kisspeptin (KISS1R) small molecule agonists, calcium flux assay in KISS1R-HEK293 cells (AID 1920064; active = well fitted curve in the direction sought with a large enough effect in the repeat runs; an effect the other way counts as inactive or inconclusive)
KiSS-1 receptor (Homo sapiens), sequence (Q969F8 whole entry, looked up): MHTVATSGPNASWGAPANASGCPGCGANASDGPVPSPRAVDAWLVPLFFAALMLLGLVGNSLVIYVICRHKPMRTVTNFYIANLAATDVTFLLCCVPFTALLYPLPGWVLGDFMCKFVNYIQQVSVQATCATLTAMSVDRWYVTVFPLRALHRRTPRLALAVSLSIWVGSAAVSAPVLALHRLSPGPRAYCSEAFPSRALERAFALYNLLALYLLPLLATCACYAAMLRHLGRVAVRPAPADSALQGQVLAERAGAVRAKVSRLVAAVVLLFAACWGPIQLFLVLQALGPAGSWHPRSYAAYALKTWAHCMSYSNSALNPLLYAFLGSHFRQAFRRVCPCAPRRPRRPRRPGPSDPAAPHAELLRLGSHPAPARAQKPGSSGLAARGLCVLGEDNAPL
Outline: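 Cell line: HEK293, stable human KISS1R. Dye loading 1 h at 37 C after 18 h culture. Read: kinetic fluorescence, 480/540 nm, 3 min at 1 s intervals.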

[4] = G protein-coupled receptor (GPCR) small molecule agonists, calcium flux assay: HEK293 wild type cell line counter screen (AID 1920065)
Outline: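 Tox21 10K compounds, 15 concentrations each in triplicate, pin-transferred in DMSO onto dye-loaded cells; kinetic read at 480/540 nm for 3 min, 1 s intervals.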

[5] = p53 small molecule agonists, cell-based qHTS assay with human liver microsomes (AID 1963577);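 note: p53 response element beta-lactamase reporter cells with liver microsomes plus NADPH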
Outline: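 Steps: plate p53RE-bla cells, incubate 5 h at 37 C; add compound in DMSO; add microsomes (0.5 mg/mL final) and NADPH (0.5 mg/mL final); incubate 16 h at 37 C; add LiveBLAzer, 2 h RT; read fluorescence.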

[6] = p53 small molecule agonists, cell-based qHTS assay with rat liver microsomes (AID 1963578)
Outline: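 Metabolic activation is supplied by rat liver microsomes with NADPH (each 0.5 mg/mL final). p53RE-bla cells incubate with compound 16 h at 37 C; reporter activity is measured by LiveBLAzer fluorescence.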

[7] = p53 small molecule agonists, cell-based qHTS assay with human liver microsomes: qHTS cell viability counter screen (AID 1963579); note: nearly all actives have a fitted effect of over 45% in size
Outline: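 After the 460/530 nm beta-lactamase read, CellTiter-Glo was added to the same wells and luminescence measured after 30 min at room temperature, giving viability of p53RE-bla cells treated 16 h with compounds plus microsomes and NADPH.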

[8] = p53 small molecule agonists, cell-based qHTS assay with rat liver microsomes: qHTS cell viability counter screen (AID 1963580); note: nearly all actives have a fitted effect of over 45% in size
Outline: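 After the beta-lactamase ratio was read, CellTiter-Glo was added to the same wells and luminescence measured at 30 min; cells had been treated 16 h at 37 C with compounds, rat liver microsomes and NADPH (0.5 mg/mL final each).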

[9] = p53 small molecule agonists, cell-based qHTS assay: qHTS cell viability counter screen (AID 1963581); note: nearly all actives have a fitted effect of over 45% in size
Outline: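 ATP content measured by luminescence in HCT-116 p53RE-bla cells treated 16 h at 37 C, same wells as the reporter screen.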

[10] = p53 small molecule agonists, cell-based qHTS assay (AID 1963582; active = well fitted activation curve with a large enough effect in the signal ratio in the repeat runs, not every such curve was filed as active; the % refers to the signal ratio)
Outline: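 16 h compound exposure (37 C) of p53 response element–bla cells, preceded by 5 h recovery at 37 C/5% CO2; read-out via LiveBLAzer B/G FRET substrate, 2 h RT, fluorescence intensity.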

[11] = molecular target: 5-hydroxytryptamine receptor 2A (Homo sapiens) (UniProt P28223); experiment: 5-hydroxytryptamine receptor 2A (HTR2A) small molecule antagonists, cell-based qHTS assay (AID 1963586); note: nearly all actives have a fitted effect of over 45% in size; note: potency is the fitted concentration of half-maximal effect
5-hydroxytryptamine receptor 2A (Homo sapiens), sequence (P28223 whole entry, looked up): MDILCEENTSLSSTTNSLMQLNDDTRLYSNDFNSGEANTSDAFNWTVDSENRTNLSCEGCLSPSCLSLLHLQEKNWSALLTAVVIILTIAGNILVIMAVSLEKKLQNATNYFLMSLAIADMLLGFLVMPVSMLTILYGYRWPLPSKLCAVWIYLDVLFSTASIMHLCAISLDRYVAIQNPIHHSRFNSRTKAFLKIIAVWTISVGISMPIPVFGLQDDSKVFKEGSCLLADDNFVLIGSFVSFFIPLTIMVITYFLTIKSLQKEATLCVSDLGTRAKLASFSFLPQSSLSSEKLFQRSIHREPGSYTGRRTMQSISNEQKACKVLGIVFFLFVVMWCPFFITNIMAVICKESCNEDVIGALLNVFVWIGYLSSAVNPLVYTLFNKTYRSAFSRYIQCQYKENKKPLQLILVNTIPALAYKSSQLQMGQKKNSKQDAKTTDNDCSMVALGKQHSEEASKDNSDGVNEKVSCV
Outline: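 CHO cells stably expressing human HTR2A were plated for 18 h at 37 C, then loaded with calcium dye for 1 h. Compounds were preincubated 5 min at room temperature before DOI (4 nM solution) was added. Kinetic fluorescence was read for 3 min.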

[12] = molecular target: 5-hydroxytryptamine receptor 2A (Homo sapiens) (UniProt P28223); experiment: 5-hydroxytryptamine receptor 2A (HTR2A) small molecule agonists, cell-based qHTS assay (AID 1963587); note: nearly all actives have a fitted effect of over 30% in size; note: potency is the fitted concentration of half-maximal effect
Outline: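 CHO cells stably expressing human HTR2A, plated 18 h, loaded with calcium dye 1 h at 37 C. Agonist mode: compounds added and intracellular calcium fluorescence recorded kinetically for 2 min at 1 sec intervals.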

[13] = molecular target: Muscarinic acetylcholine receptor M1 (Homo sapiens) (UniProt P11229); experiment: Cholinergic receptor muscarinic 1 (CHRM1) small molecule antagonists, cell-based qHTS assay (AID 1963588); note: nearly all actives have a fitted effect of over 40% in size
Muscarinic acetylcholine receptor M1 (Homo sapiens), sequence (P11229 whole entry, looked up): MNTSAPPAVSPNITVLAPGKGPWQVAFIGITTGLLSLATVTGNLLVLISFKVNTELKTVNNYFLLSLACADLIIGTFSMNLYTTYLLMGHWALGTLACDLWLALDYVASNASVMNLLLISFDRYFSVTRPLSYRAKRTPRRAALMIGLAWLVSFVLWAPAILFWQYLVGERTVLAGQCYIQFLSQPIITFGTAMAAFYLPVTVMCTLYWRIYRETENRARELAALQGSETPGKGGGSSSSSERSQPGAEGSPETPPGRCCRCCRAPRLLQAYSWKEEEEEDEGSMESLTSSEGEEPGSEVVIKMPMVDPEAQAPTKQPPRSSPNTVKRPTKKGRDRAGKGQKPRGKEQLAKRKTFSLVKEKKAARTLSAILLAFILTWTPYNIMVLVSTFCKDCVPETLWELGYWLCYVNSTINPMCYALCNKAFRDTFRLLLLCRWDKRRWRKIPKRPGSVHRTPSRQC
Outline: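 Compounds were tested at 15 concentrations in three independent runs. Dye-loaded CHRM1-CHO cells were exposed 5 min at room temperature before stimulation by acetylcholine added at 50nM. Intracellular calcium was read kinetically on FDSS for 3 min.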

[14] = cAMP Responsive Elements (CRE) small molecule agonists, cell-based qHTS assay (AID 1963590)
Outline: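 HEK 293T cells stably bearing CRE-bla were plated at 2,000 cells per well and rested 18 h. Compounds, positive controls or DMSO were added for 3 h at 37 C. LiveBLAzer B/G substrate was then loaded for 2 h at room temperature.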

[15] = cAMP Responsive Elements (CRE) small molecule antagonists, cell-based qHTS assay (AID 1963591; active = well fitted inhibition curve with a large enough effect in the signal ratio in the repeat runs, not every such curve was filed as active; the % refers to the signal ratio)
Outline: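 First, CRE-bla HEK293T cells settled 18 h at 37 C. Next, compound and 0.25 uM final NKH477 were applied for 3 h. Last, LiveBLAzer B/G substrate was loaded for 2 h at room temperature.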

[16] = molecular target: Beta-2 adrenergic receptor (Homo sapiens) (UniProt P07550); experiment: Adrenergic beta2 receptor (ADRB2) small molecule antagonists, cell-based qHTS assay (AID 1963592); note: nearly all actives have a fitted effect of over 50% in size; note: potency is the fitted concentration of half-maximal effect
Beta-2 adrenergic receptor (Homo sapiens), sequence (P07550 whole entry, looked up): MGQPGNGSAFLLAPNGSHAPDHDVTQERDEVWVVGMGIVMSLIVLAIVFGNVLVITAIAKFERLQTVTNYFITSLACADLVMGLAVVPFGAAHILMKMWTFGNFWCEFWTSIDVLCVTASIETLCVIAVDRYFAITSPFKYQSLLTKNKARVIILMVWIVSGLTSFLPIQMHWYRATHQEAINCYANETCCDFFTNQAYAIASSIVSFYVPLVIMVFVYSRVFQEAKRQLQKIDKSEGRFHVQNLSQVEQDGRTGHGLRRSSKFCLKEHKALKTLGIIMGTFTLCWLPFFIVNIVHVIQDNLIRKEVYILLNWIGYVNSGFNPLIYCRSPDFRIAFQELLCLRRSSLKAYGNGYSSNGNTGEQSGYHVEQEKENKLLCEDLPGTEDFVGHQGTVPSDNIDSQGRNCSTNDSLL
Outline: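 Assay format: CHO-ADRB2 cells, 18-20hr seeding at 37C/5% CO2, then compound plus 1nM isoproterenol agonist mix for 0.5hr RT. Homogeneous time-resolved fluorescence cAMP detection after 1hr, expressed as 665/615 nm ratio.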

[17] = molecular target: Beta-2 adrenergic receptor (Homo sapiens) (UniProt P07550); experiment: Adrenergic beta2 receptor (ADRB2) small molecule agonists, cell-based qHTS assay (AID 1963593);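 note: CHO cells stably overexpressing human ADRB2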
Outline: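 CHO cells stably over-expressing ADRB2 were plated overnight at 37C, then dosed with compounds plus a stimulation mix containing 100uM IBMX and 25uM Ro-20-1724 for 0.5hr at room temperature. cAMP was measured by HTRF competition, 1hr.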

[18] = molecular target: D(2) dopamine receptor (Homo sapiens) (UniProt P14416); experiment: Dopamine D2 receptor (DRD2) small molecule agonists, cell-based qHTS assay (AID 1963594); note: nearly all actives have a fitted effect of over 35% in size
D(2) dopamine receptor (Homo sapiens), sequence (P14416 whole entry, looked up): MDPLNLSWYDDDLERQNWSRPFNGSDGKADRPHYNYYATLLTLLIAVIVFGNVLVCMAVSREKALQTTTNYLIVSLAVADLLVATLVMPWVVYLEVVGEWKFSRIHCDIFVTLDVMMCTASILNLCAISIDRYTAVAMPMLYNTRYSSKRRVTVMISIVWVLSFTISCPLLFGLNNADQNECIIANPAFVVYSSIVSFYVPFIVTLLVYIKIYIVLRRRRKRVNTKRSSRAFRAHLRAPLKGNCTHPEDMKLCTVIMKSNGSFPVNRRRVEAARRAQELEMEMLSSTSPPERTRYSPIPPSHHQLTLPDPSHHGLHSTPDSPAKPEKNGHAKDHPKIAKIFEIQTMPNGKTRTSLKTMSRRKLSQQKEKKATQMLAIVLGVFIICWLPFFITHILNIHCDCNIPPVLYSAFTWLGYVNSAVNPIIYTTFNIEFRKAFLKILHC
Outline: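 HEK293 cells stably expressing human DRD2, pre-treated with PDE inhibitor Ro20-1724 (0.1 mM final) and compound 10 min at room temperature, then stimulated with NKH477 (200nM […]) for 30 min. cAMP read by HTRF (665/620 nm).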

[19] = molecular target: D(2) dopamine receptor (Homo sapiens) (UniProt P14416); experiment: Dopamine D2 receptor (DRD2) small molecule antagonists, cell-based qHTS assay (AID 1963595; active = well fitted inhibition curve with a large enough effect in the signal ratio in the repeat runs, with a control signal flat; the % refers to the signal ratio)
Outline: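 DRD2-HEK293; 0.1 mM Ro20-1724; cpd 10 min RT; NKH477 200 nM + quinpirole 12 nM, 30 min RT; HTRF cAMP (cAMP-d2/anti-cAMP cryptate), 665/620 nm ratio after 1 h.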

[20] = molecular target: Muscarinic acetylcholine receptor M1 (Homo sapiens) (UniProt P11229); experiment: Cholinergic receptor muscarinic 1 (CHRM1) small molecule agonists, cell-based qHTS assay (AID 1963589); note: nearly all actives have a fitted effect of over 35% in size
Outline: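 Homogeneous fluorescence calcium flux, agonist mode. Human M1-expressing CHO cells; compound dosed at 15 concentrations, three independent runs; signal sampled every 1 sec.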

Measured: Potency

CSc1c(Cl)c(Cl)c(Cl)c(Cl)c1Cl
inactive: [1] | [2] | [3] | [4] | [5] | [6] | [7] | [8] | [9] | [10] | [11] | [12] | [13] | [14] | [15] | [16] | [17] | [18] | [19]

CCCCC(CC)COCCCN (stereo not drawn)
inactive: [1] | [2] | [3] | [4] | [5] | [6] | [7] | [8] | [9] | [10] | [11] | [13] | [20] | [15] | [17] | [18] | [19]
active: [12] 17200 nM

CC(C)=CCCC(C)CCOC=O (stereo not drawn)
inactive: [1] | [2] | [3] | [4] | [5] | [6] | [7] | [8] | [9] | [10] | [11] | [12] | [13] | [20] | [14] | [16] | [17] | [18] | [19]

Cc1cccc(OCC(O)CNC(C)(C)C)c1C (stereo not drawn)
inactive: [1] | [2] | [3] | [4] | [5] | [6] | [7] | [8] | [9] | [10] | [11] | [12] | [13] | [20] | [14] | [15] | [19]
active: [16] 7.5 nM

CCC(=O)/C=C/c1ccc(OC)cc1
inactive: [1] | [2] | [3] | [4] | [5] | [6] | [7] | [8] | [9] | [10] | [11] | [12] | [13] | [20] | [17] | [18] | [19]

COc1cccc(N)c1
inactive: [1] | [2] | [3] | [4] | [5] | [6] | [7] | [8] | [9] | [10] | [11] | [12] | [13] | [20] | [14] | [16] | [18] | [19]

CC(=O)O[Si](C)(OC(C)=O)OC(C)=O
inactive: [1] | [2] | [3] | [4] | [5] | [6] | [7] | [8] | [9] | [10] | [11] | [12] | [13] | [20] | [15] | [16] | [18] | [19]

CC(C(=O)O)c1ccc(C(=O)c2cccs2)cc1 (stereo not drawn)
inactive: [1] | [2] | [3] | [4] | [5] | [6] | [7] | [8] | [9] | [10] | [11] | [12] | [13] | [20] | [19]

CC(=O)OC(C)OC(C)=O
inactive: [1] | [2] | [3] | [4] | [5] | [6] | [7] | [8] | [9] | [10] | [11] | [12] | [13] | [20] | [15] | [16] | [18] | [19]

CCCCCCC1CCC(=O)O1 (stereo not drawn)
inactive: [1] | [2] | [3] | [4] | [5] | [6] | [7] | [8] | [9] | [10] | [11] | [12] | [13] | [20] | [15] | [16] | [18] | [19]

O=P(O)(O)OP(=O)(O)O
inactive: [1] | [2] | [3] | [4] | [5] | [6] | [7] | [8] | [9] | [10] | [11] | [12] | [13] | [20] | [14] | [15] | [16] | [19]

Cc1ccccc1N=Nc1ccc(N=Nc2c(O)ccc3ccccc23)c(C)c1
inactive: [1] | [2] | [3] | [4] | [5] | [6] | [7] | [8] | [9] | [10] | [11] | [12] | [13] | [20] | [14] | [16] | [17] | [18] | [19]

O=C(OCCOCCOCCOC(=O)c1ccccc1)c1ccccc1
inactive: [1] | [2] | [3] | [4] | [5] | [6] | [7] | [8] | [9] | [10] | [11] | [12] | [13] | [20] | [16] | [17] | [18] | [19]

COCCOC[C@H](CC1(C(=O)NC2CCC(C(=O)O)CC2)CCCC1)C(=O)Oc1ccc2c(c1)CCC2 (stereo partly drawn)
inactive: [1] | [2] | [3] | [4] | [5] | [6] | [7] | [8] | [9] | [10] | [11] | [12] | [13] | [20] | [14] | [16] | [19]

Nc1ccccn1
inactive: [1] | [2] | [3] | [4] | [5] | [6] | [7] | [8] | [9] | [10] | [12] | [13] | [20] | [14] | [16] | [18] | [19]
active: [11] 31.8 nM

Reference: PubChem BioAssay (Tox21)
